# Many of the other results were omitted from the sample, so hits are more common in it than they were.
# HIV RNase H inh-1 = blocks HIV-1 RNase H cleavage of RNA/DNA duplex | P04585 | RT-RNase H RNA/DNA duplex cleavage, fluorescence | inhibition, % at 10 µM | hit rate 1.9% among 65,000; in the data active means inhibition above about 50%
# HIV RNase H inh-2 = confirmation of HIV-1 reverse transcriptase RNase H inhibitors. shares compounds with HIV RNase H inh-1. Recombinant RT RNase H, fluorescent RNA/DNA duplex cleavage. inhibition, % at 10 µM. hit rate 39% among 1,000; in the data active means inhibition above about 48%; inconclusive means no clear call, values can overlap the other calls
# * hit, by the source's call; ? = inconclusive.
SMILES,HIV RNase H inh-1,others
c1ccc(Cc2nn3c(COc4ccccc4)nnc3s2)cc1,93*,HIV RNase H inh-2=64*
O=C1CC(NC23CC4CC(CC(C4)C2)C3)C(=O)N1c1ccc2c(c1)OCO2 (centres undefined),5,
O=C(Nc1ccc(N2CCOCC2)c(F)c1)c1ccncc1,-1,
CCN1CCCC1CNC(=O)c1ccc(CS(=O)(=O)c2ccccc2C)o1 (centres undefined),-10,
Cn1c(Cn2c(=O)sc3ccccc32)nnc1SCC(=O)NCc1ccccc1Cl,-11,
CCOC(=O)c1c(N)sc(C(N)=O)c1C,6,
COc1ccc(N(CC(O)Cn2nnc3ccccc32)S(=O)(=O)c2ccc(C)cc2)cc1 (centres undefined),-12,
O=c1cc(CN2CCN(c3ccccc3)CC2)c2cc(O)c(-c3ccccc3)cc2o1,73*,HIV RNase H inh-2=69*
C=CCN(C)CCCNC(=O)/C=N/O,-9,
CCCNC(=O)C1CCN(S(=O)(=O)c2ccc(Br)cc2)CC1,-3,
CCN(CC)C(=O)c1sc2nc(-c3cccs3)cc(-c3cccs3)c2c1N,52*,
COC(=O)C1Sc2[nH]c(=O)sc2C(c2ccc(Cl)cc2)C1C(=O)OC (centres undefined),5,
Clc1ccc(C2CC(c3cccs3)n3ncnc3N2)c(Cl)c1 (centres undefined),-23,
Cc1nc2sc(C(c3ccccc3)N3CCN(CCO)CC3)c(O)n2n1 (centres undefined),0,
COC(=O)C1(CCSC)NC(c2ccco2)C2C(=O)N(C)C(=O)C21 (centres undefined),1,
COCCn1c(SCC(=O)NCc2ccc3c(c2)OCO3)nnc1-c1c[nH]c2ccccc12,-5,
Cc1cccc(Nc2ncc3c(n2)CC(C)CC3=O)c1 (centres undefined),-13,
Cc1nn(-c2ccccc2)c(C)c1NS(=O)(=O)c1ccccc1,-7,
COc1ccccc1N1CCN(C(=O)CN(c2cc(C)cc(C)c2)S(C)(=O)=O)CC1,4,
COc1ccc(C(=O)Nc2ccccc2-c2nnn(CC(=O)NCc3ccco3)n2)cc1,0,
Cc1ccc(-c2c3c([nH]c(=S)c2C#N)CCCC3)o1,87*,HIV RNase H inh-2=32
COc1ccc([C@@H]2Sc3ccccc3N(CCN(C)C)C(=O)[C@@H]2OC(C)=O)cc1,-3,
O=C(CSc1nnc2sc3ccccc3n12)NCc1ccc2c(c1)OCO2,-8,
Cn1c(C(=O)NCc2ccccn2)cc2c(=O)n(C)c3ccccc3c21,-11,
Cc1nc(SCN2C(=O)c3ccccc3C2=O)n[nH]1,-4,
SMILES,HIV RNase H inh-1,others
COC(=O)c1ccc(CSc2nc3c(cnn3-c3ccc(F)cc3)c(=O)[nH]2)o1,7,
CC1(O)c2ccccc2C(=O)N1Cc1ccccc1 (centres undefined),-10,
CCN(CC)S(=O)(=O)c1csc(C(=O)NCc2ccccc2)c1,-10,
COc1ccc(C(=O)n2nc(-c3ccco3)nc2SC)cc1OC,17,
COc1ccc(N2C(C)=CS/C2=C(/C#N)c2nnc(N3CCOCC3)n2-c2ccccc2)cc1,-4,
CCOC(=O)CSC1=C(C#N)C(=O)NC2(CCCCC2)S1,4,
Cc1noc(C)c1CSc1nnc(-c2ccccc2)n1Cc1ccco1,-30,
CCC(=O)N1CCc2cc(S(=O)(=O)NC(CC(C)C)C(=O)N3CCc4ccccc43)ccc21 (centres undefined),1,
COc1ccccc1N(O)C1CC(=O)N(c2ccc(F)cc2)C1=O (centres undefined),63*,HIV RNase H inh-2=20
Cc1nn(-c2ccccc2)c(C)c1C(=O)OCC(=O)c1c(N)n(CC(C)C)c(=O)n(C)c1=O,4,
CCOC(=O)c1ccc(N=Cc2nc(-c3ccccc3)oc2OC(C)=O)cc1,75*,HIV RNase H inh-2=1
O=C1N=C(N2CCOCC2)S/C1=C1\C(=O)N(Cc2ccccc2)c2ccc(Br)cc21,12,
O=C(CCCc1c[nH]c2ccccc12)N1CCN(S(=O)(=O)c2cccs2)CC1,1,
COC(=O)c1ccc(CSc2ccc3nnc(-c4cccc(F)c4)n3n2)o1,-1,
CC(C)Cn1c(N)c(C(=O)COC(=O)c2cc(-c3ccco3)nc3ccccc23)c(=O)n(C)c1=O,86*,HIV RNase H inh-2=?
CCCc1nc2ccccc2c(=O)n1/N=C/c1c(C)[nH]n(-c2ccc(C)cc2)c1=O,13,
CCCc1nnc(NC(=O)C(C)N2C(=O)C3C4C=CC(C4)C3C2=O)s1 (centres undefined),-1,
CCOC(=O)c1c(NC(=O)CSc2n[nH]c(N)n2)sc(CC)c1C,-67,
Cc1cc(O)ccc1Nc1nc(-c2sc(N)nc2C)cs1,73*,HIV RNase H inh-2=49
Cc1ccc(-c2nc3ncccn3c2Nc2ccc3c(c2)OCCO3)o1,21,
Cc1sc2nc(SCC(=O)NCc3ccco3)[nH]c(=O)c2c1C,-2,
C[C@H](N)c1nnc(SCc2ccc(Cl)cc2Cl)o1,-10,
c1ccc2c(c1)OCC(c1nnc3sc(-c4ccc5c(c4)OCO5)nn13)O2 (centres undefined),85*,HIV RNase H inh-2=69*

# Source: PubChem
